Source: PubChem
Most compounds without a hit are left out; they make up all but 1.1% or so of the library.
Mito fusion act: blocks mitochondrial division or promotes mitochondrial fusion | Potency, µM (doses to about 46.1 µM), without a hit: at the highest dose growth rescue (activation), hits mostly activators | actives 0.23% (n = 320,000) | S. cerevisiae fusion-defective mutant growth rescue, CellTiterGlo 48 h; active means well fitted activation curve with a large enough effect; inconclusive means small, poorly fitted or top-dose-only effect; inactive means no such curve, though single readings can be large or run the other way; further: potency means the concentration at half of the fitted maximal effect; % of control where 0% means no effect; nearly all actives have a fitted effect of over 45% in size
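Read-out: ATP-based luminescence (CellTiterGlo, 10 min ambient) reporting growth of fusion-defective ts yeast after 48 hours at 37C on glycerol/ethanol YPEG medium in the presence of compound.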
Six1-Eya2 inh: blocks human Six1 binding to Eya2; actives 0.56% (n = 360,000); Q15475+O00167; AlphaScreen GST-Six1/His-Eya2 binding, biochemical; stronger effect = lower value; AID 651725; activity change, % (test concentration not listed); further: on the % scale 0 is the no-effect control and ±100 the full control effect
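GST-Six1 + His-Eya2 (5X stock: 250/500 nM); Tris pH 8.0, 300 mM NaCl, 0.05% BSA, 0.02% Tween 20; GSH donor/Ni acceptor beads; 1 h 37 °C dark; AlphaScreen readout.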
uPA surface inh: blocks generation of uPA at the cell surface; Potency, µM (top dose mostly 38.3 µM), inactives show at the top dose activity change, negative = inhibition, usual class: inhibitors; AID 540303; actives 0.31% (n = 330,000); cell surface uPA generation assay, qHTS; active means well fitted inhibition curve with a large enough effect; inconclusive means small, poorly fitted or top-dose-only effect; inactive means no such curve, though single readings can be large or run the other way; tested in mouse RAW 264.7 cells; further: potency means the concentration at half of the fitted maximal effect; on the % scale 0 is the no-effect control and ±100 the full control effect; nearly all actives have a fitted effect of over 55% in size
MBNL1 CUG block: MBNL1-poly(CUG) RNA binding inhibition; Q9NR56; TR-FRET MBNL1-His/biotin-(CUG)12 binding, 665/545 ratio; Potency, µM (highest dose often 57.5 µM), for the others: at the highest dose activity change, negative = inhibition, hits mostly inhibitors; actives 0.036% (n = 280,000); AID 2675; active means well fitted inhibition curve with a large enough effect in the signal ratio, with a control signal flat, not every such curve was filed as active; inconclusive means small, poorly fitted or top-dose-only effect, or effect the other way, or a change in a side signal; inactive means no such curve, though single readings can be large or run the other way; the % refers to the signal ratio; further: potency means the concentration at half of the fitted maximal effect; on the % scale 0 is the no-effect control and ±100 the full control effect
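TR-FRET between His-tagged MBNL1 and biotin-(CUG)12 RNA, detected with Tb anti-His antibody (0.055 ng/ul) and streptavidin-XL665 (5 nM), 60 min at room temperature. Compounds titrated 92 nM to 58 uM; 665/545 nm ratio normalized to buffer and complex controls.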
CtBP-E1A blk: CtBP/E1A binding inhibition | actives 0.49% (n = 340,000) | AID 651724 | activity change, % (test concentration not listed) | AlphaScreen GST-E1A/His-CtBP binding, 1536-well; stronger effect = lower value; further: on the % scale 0 is the no-effect control and ±100 the full control effect
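Protein mix (5X: 125 nM each GST-E1A, His-CtBP) was incubated with pinned compound 2 h at 37 deg C in dark, in 50 mM Tris pH 8.0 buffer with 300 mM NaCl. Glutathione donor and nickel acceptor beads followed; AlphaScreen signal read after 1 h.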
* hit, by the source's call; [ ] = remark or other dose. Unless noted, no stated cut-off is given here; in the data, active means activity change below about -65%; inconclusive means mostly about -30% to -63%; inactive means weaker than that.

`O=S(=O)(c1cccs1)N1CCCCC1` gave Six1-Eya2 inh 1 and CtBP-E1A blk -1.
`Oc1ccc(/C=N/NC(=S)Nc2cccnc2)cc1` gave Mito fusion act -10%, Six1-Eya2 inh -8, uPA surface inh 4µM* and MBNL1 CUG block inconclusive.
`OC(Cn1ccnc1)c1ccc(Cl)cc1Cl` (stereo not given) gave Mito fusion act -3%, Six1-Eya2 inh 12, uPA surface inh 6%, MBNL1 CUG block 0% and CtBP-E1A blk 2.
For COc1cc(CN2C[C@@H](CO)O[C@@H](n3cnc4c(NCc5ccc(F)cc5)ncnc43)C2)cc(OC)c1OC the results were Six1-Eya2 inh -10 and CtBP-E1A blk 1.
`CCOC(=O)C1=CCC(c2ccc(N(CC)CC)cc2)N(S(=O)(=O)c2ccc(C)cc2)C1c1ccc([N+](=O)[O-])cc1` (stereo not given) gave Six1-Eya2 inh 4 and CtBP-E1A blk 4.
`COc1cccc(/C=N/NC(=O)COc2cccc3cccnc23)c1O` gave Mito fusion act 2%, Six1-Eya2 inh inconclusive, uPA surface inh -7%, MBNL1 CUG block 8% and CtBP-E1A blk -80*.
For CN1CCC(=O)N(CCOc2ccccc2)CC1 the results were Mito fusion act 1%, Six1-Eya2 inh -83*, uPA surface inh 10%, MBNL1 CUG block 4% and CtBP-E1A blk -86*.
Screening COc1ccc2sc(N(CCN(C)C)C(=O)/C=C/c3cccs3)nc2c1 returned Mito fusion act -14%, Six1-Eya2 inh 0, uPA surface inh inconclusive, MBNL1 CUG block -12% and CtBP-E1A blk 8.
For CC(C)(C)n1nnnc1C(c1ccccc1)N1CCN(c2ccc(C(F)(F)F)cn2)CC1 (stereo not given) the results were Six1-Eya2 inh -1 and CtBP-E1A blk 6.
`Cc1cc(S(=O)(=O)Nc2ccc3ccccc3c2)c(C)s1` gave Mito fusion act 18µM*, Six1-Eya2 inh -2, MBNL1 CUG block 5% and CtBP-E1A blk 3.
C(=N\Nc1nc2ccccc2[nH]1)/c1c[nH]c2ccccc12 was read as Mito fusion act -2%, Six1-Eya2 inh -23, uPA surface inh -2% and CtBP-E1A blk inconclusive.
Screening OCC1O[C@H]([S-])[C@H](O)[C@@H](O)[C@@H]1O.[Au+] (stereo not given in full) returned Mito fusion act 4%.
Screening COc1cccc(/C=N/Nc2nn3cnnc3c3ccccc23)c1O returned Mito fusion act 1%, Six1-Eya2 inh -87*, uPA surface inh -9%, MBNL1 CUG block 12% and CtBP-E1A blk -91*.
For Nc1cccc(CCc2nc3cc4ccccc4cc3[nH]2)c1 the results were Mito fusion act 20µM*, Six1-Eya2 inh 0, uPA surface inh -8%, MBNL1 CUG block 32% and CtBP-E1A blk -3.
`COCCN1C(=O)COc2ccccc2C1C(=O)NC1CCCC1` (stereo not given) gave Six1-Eya2 inh 29 and CtBP-E1A blk 6.
For CC1(C(=O)NS(=O)(=O)c2ccccc2Cl)CCN1C(=O)c1ccco1 (stereo not given) the results were Six1-Eya2 inh 12 and CtBP-E1A blk 1.
Screening CC(=O)/C=C(\C)Nc1ccccc1O returned Mito fusion act -8%, Six1-Eya2 inh -3, uPA surface inh 7.9µM* and MBNL1 CUG block 23%.
`CCCCCC[n+]1ccccc1/C=C/c1ccc(N(C)C)cc1` gave Six1-Eya2 inh 0 and CtBP-E1A blk -6.
For COc1cc(/C=N/NC(=O)/C(=C/c2ccccc2)CCO)ccc1O the results were Mito fusion act -6%, Six1-Eya2 inh -9, uPA surface inh -2%, MBNL1 CUG block 13% and CtBP-E1A blk -1.
For CCc1ccc(OCC(=O)N(Cc2ccc(OC)cc2)C2CCS(=O)(=O)C2)cc1 (stereo not given) the results were Mito fusion act -4%.
For CC(C)CCSc1nc(N)c(C#N)cc1C#N the results were Mito fusion act 11µM*, Six1-Eya2 inh inconclusive, MBNL1 CUG block inconclusive and CtBP-E1A blk inconclusive.
For COC(=O)CCCC[C@H]1SC[C@H]2NC(=O)N[C@]21O the results were Mito fusion act -1% and MBNL1 CUG block 0.32µM*.
For COCc1cc(CN2CCN(C)CC2)c(O)c2ncccc12 the results were Mito fusion act -3%, Six1-Eya2 inh -92*, uPA surface inh -12%, MBNL1 CUG block 20% and CtBP-E1A blk -93*.
For Cc1ccc(CN2C(=O)C(Cc3ccccc3)Nc3ncnc(N4CCN(c5ccccc5)CC4)c32)cc1 (stereo not given) the results were Mito fusion act 11µM*, Six1-Eya2 inh -15 and uPA surface inh inconclusive.
Oc1c(Br)cc(Br)c2cccnc12 was read as Six1-Eya2 inh -75*, uPA surface inh -3% and CtBP-E1A blk -78*.
`CNS(=O)(=O)c1cc(-c2nn3c(C)nnc3c3ccccc23)ccc1C` gave Mito fusion act 1%.
Screening CC(C)CCOc1ccc(C(=O)NNC(=O)CNC(=O)c2ccccc2F)cc1 returned Six1-Eya2 inh 3, uPA surface inh 4% and CtBP-E1A blk 1.
Oc1ccccc1/C=N/NC(=S)NC1CC2C=CC1C2 (stereo not given) was read as Mito fusion act -3%, Six1-Eya2 inh -82*, uPA surface inh 2%, MBNL1 CUG block 7% and CtBP-E1A blk -86*.
`COc1ccc(NS(=O)(=O)c2ccc3oc(SCc4ccc(F)cc4)nc3c2)cc1` gave Mito fusion act 16µM*, Six1-Eya2 inh 0, uPA surface inh -3%, MBNL1 CUG block 8% and CtBP-E1A blk 5.
Screening CCOc1ccc(S(=O)(=O)n2c(C)nc3ccccc32)cc1 returned Mito fusion act 2%, Six1-Eya2 inh 10, uPA surface inh 13µM*, MBNL1 CUG block -7% and CtBP-E1A blk 7.
For COc1ccccc1NS(=O)(=O)c1cc(NC(=O)c2cnccn2)ccc1N1CCOCC1 the results were Mito fusion act 0%, Six1-Eya2 inh inconclusive, uPA surface inh -3% and CtBP-E1A blk -73*.
Screening COc1cccc(C2CC(=O)Nc3cc(OC)c(OC)cc32)c1 (stereo not given) returned Mito fusion act 1%, Six1-Eya2 inh 4, uPA surface inh 1%, MBNL1 CUG block 2% and CtBP-E1A blk -14.
CCN1CCN(c2ccc(S(=O)(=O)N3CCOCC3)cc2NC(=O)C2CCC(C(C)(C)C)CC2)CC1 (stereo not given) was read as Six1-Eya2 inh -9 and uPA surface inh 4.5µM*.
For Oc1ccc(CNc2cccc(C(F)(F)F)c2)c2cccnc12 the results were Mito fusion act -1%.
